target: AMP-activated protein kinase, AMPK (Homo sapiens) (UniProt P54646+O43741+P54619+Q9UGJ0+Q9Y478+Q13131+Q9UGI9); assay: AMP-dependent Kinase enzyme assay. An in vitro enzyme assay that detects ADP turnover that is directly proportional to AMPK activity. This uses naive AMPK that is activated during the assay with MK-8722; assay type: functional; design: scale not given: direction of the effect not stated beside the values; conditions: 30 µM

| SMILES | Percent Effect |
| --- | --- |
| Cc1ccc(C(=O)NCCC2CCN(C)CC2)cc1N(C)S(C)(=O)=O | -4.15% |
| Cn1cnc(S(=O)(=O)N2C[C@@H]3CC[C@H](C2)N(Cc2ccccn2)C3)c1 | 84.4% |
| CN(Cc1ncnn1C1Cc2ccccc2C1)C1CCS(=O)(=O)C1 (stereo not given) | 1.61% |
| Cc1cc(C2CCCN(Cc3nnc(Cc4ccccc4)o3)C2)n[nH]1 (stereo not given) | 18% |
| Cc1ccc(CN(C(=O)NCC2CCCO2)C2CC2)o1 (stereo not given) | -2.62% |
| CNC(=O)c1cn2cc(-c3ccccc3Cl)n(CC=C(C)C)c(=O)c2n1 | 3.23% |
| COc1c(C2CCCN2CC(=O)N(C)Cc2ccco2)c(C)nn1C (stereo not given) | 1.41% |
| O=S(=O)(Cc1nc(C2CC2)no1)c1cc(F)ccc1F | 8.83% |
| CC(C)(C)c1nc(CNc2cc3c(cc2Cl)NC(=O)CO3)no1 | 2.92% |
| OC(CNCCc1nnc2ccccn12)c1ccc(F)c(F)c1 (stereo not given) | 14.5% |
| CN(C)CC1(O)CCCN(C(=O)Cn2nc3ccccc3n2)CC1 (stereo not given) | -12.7% |
| CN(C)C(C(=O)N1CCN(CCn2cccc2)CC1)c1ccc(F)cc1 (stereo not given) | -8.31% |
| CCN(CC)S(=O)(=O)NC1CCN(c2ccc(OC)cc2)CC1 | 9.49% |
| CC1(c2nccs2)CCN(C(=O)CCN2CCOCC2)CC1 | 10.7% |
| O=C(c1cnccn1)N1CCCC(C2=Nc3ccccc3S(=O)(=O)N2)C1 (stereo not given) | 22% |
| Cc1ccc(CCCC(=O)N2CC(=O)Nc3cccnc32)s1 | 2.25% |
| CCNC(=O)[C@@H]1C[C@H](N)CN1c1cc(CC)nc(N(C)C)n1 | -13.7% |
| COc1cccc(CN(C)Cc2c(C)noc2C)c1OC | 18.1% |
| CN(C)c1nc(N)nc(CN2CCCC(c3ccccc3)CC2)n1 (stereo not given) | -3.69% |
| Cc1cccc(C(=O)N2CC(=O)N(c3ccccc3Cl)CC2C)n1 (stereo not given) | 20.1% |

| SMILES | Percent Effect |
| --- | --- |
| CCN1CCC(CC(=O)NCCc2nc(O)cc(O)n2)CC1 | -0.635% |
| COCCCN1CC2(CCN(C(=O)c3ccc(=O)n(C)c3)CC2)CC1=O | 9.31% |
| Cn1ncnc1NCc1ccccc1Cl | 1.77% |
| CC(C)(C)c1cc(CNC(=O)c2cc(COc3ccccc3)[nH]n2)[nH]n1 | 17.9% |
| CC1(c2ncc(CN3CCN(c4ccccn4)CC3)cn2)CCCCO1 (stereo not given) | 5.55% |
| CN(Cc1n[nH]c2c1CCC2)C(=O)c1cc(-c2cccn2C)n[nH]1 | -16.6% |
| CCN(C)S(=O)(=O)N1CCC(C(O)c2ccc(F)cc2)CC1 (stereo not given) | -1.14% |
| CN(CCOc1ccccc1)C(=O)Nc1cccn(C)c1=O | -59.2% |
| Cc1cc(F)ccc1N1CCCC(NC(=O)CCCn2ccnc2)C1 (stereo not given) | 8.09% |
| O=C(NCc1nnc2n1CCC2)c1cccc(Br)c1 | 3.99% |
| Cc1cc(C(N)=O)ccc1NC(=O)N1CCN(c2cccs2)CC1 | -2.73% |
| Cc1ccc(C2(O)CCN(C(=O)Cn3cc(C)c(=O)[nH]c3=O)CC2)nc1 | 7.31% |
| CSc1ccc(C(=O)C2CCCN(C(=O)CCCn3cncn3)C2)cc1 (stereo not given) | 9.79% |
| NC(=O)c1cc(C2CCCN(CCc3ccc4c(c3)CCO4)C2)n[nH]1 (stereo not given) | 3.33% |
| CCOc1ccccc1C(C(=O)O)N(C)Cc1nc(C)c[nH]1 (stereo not given) | 7.59% |
| CC(C)(C)CC(NC(=O)N1CCC(C(N)=O)CC1)C(F)(F)F (stereo not given) | -1.73% |
| Clc1ccc2c(c1)C=C(CNC1CCc3ncnn3C1)CO2 (stereo not given) | 12.6% |
| O=C1CCCCN1CCc1nc(C2(c3ccc(F)cc3)CCOC2)no1 (stereo not given) | 0.752% |
| Cc1csc(C(C)(C)NCCOc2ccc(CC#N)cc2)n1 | -8.66% |
| COCC1CCN(C(C(=O)O)c2c(F)cccc2OC(C)C)CC1 (stereo not given) | 5.46% |

From ChEMBL document CHEMBL3988442, “University of Dundee, Small-Polar-MMV Screening Library” (2021)
